High-throughput results as filed in PubChem.
IL1B secr inh – inhibitors of inflammasome signaling (IL-1 beta secretion); THP-1 LPS/ATP IL-1B secretion, AlphaLISA, 16 h; active compounds read low; activity change, % at 57.5 µM; 360,000 tested, 4.7% active; AID 743279; in the data active means activity change below about -50%; inconclusive means mostly about -30% to -49%; further: on the % scale 0 is the no-effect control and ±100 the full control effect
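Secreted IL-1B measured by AlphaLISA bead assay after 16 h compound exposure of THP-1 cells; compounds (final up to 57.5 uM) added 1 h before LPS (250 ng/mL) and ATP (1.25 mM) stimulation; lower signal means less secretion.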
VP16 counter – inhibits Gal4-VP16 luciferase reporter, ROR gamma counter-screen. Drosophila S2 Gal4-VP16 UAS-luciferase, luminescence, 20 h. Potency, µM (series often up to 53.6 µM), for the others: at the top dose activity, negative = inhibition, most hits filed as inhibitors. 310,000 tested, 3.5% active. AID 2546;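 further: Gal4-VP16 expression switched on by copper sulfate through the metallothionein promoter; potency means the concentration at half of the fitted maximal effect; on the % scale 0 is the no-effect control and ±100 the full control effect; nearly all actives have a fitted effect of over 50% in size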
MCF10A rereplic – DNA re-replication induction in MCF 10a cells; MCF 10A DNA re-replication, Hoechst nuclear intensity, 48 h; Potency, µM (doses to about 46.1 µM), for inactives: at the top dose activity, positive = re-replication, actives largely listed as activators; 350,000 tested, 2.9% active; AID 624296; further: potency means the concentration at half of the fitted maximal effect; % of control where 0% means no effect; nearly all actives have a fitted effect of over 50% in size
SW480 rereplic – inducers of DNA re-replication in SW480 colon cancer cells | SW480 DNA re-replication, Hoechst DNA content imaging, 48 h | Potency, µM (doses to about 46.1 µM), for the others: at the highest dose re-replication activation, actives largely listed as activators | 340,000 tested, 1.8% active | AID 624297; further: potency means the concentration at half of the fitted maximal effect; % of control where 0% means no effect; nearly all actives have a fitted effect of over 55% in size
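Readout is total intensity of Hoechst-stained nuclei, excited at 405 nm and collected at 500-530 nm. Compound treatment lasted 48 hr at 37 C in 5% CO2 before staining.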
RORg inh – ROR gamma (mouse) transcription inhibition; P51450; Drosophila S2 Gal4-RORgamma UAS-luciferase reporter, 20 h; Potency, µM (titrated, usually from 53.6 µM), for inactives: at the highest dose activity change, negative = inhibition, actives largely listed as inhibitors; 310,000 tested, 5.4% active; further: potency means the concentration at half of the fitted maximal effect; on the % scale 0 is the no-effect control and ±100 the full control effect; nearly all actives have a fitted effect of over 60% in size
Target sequence (P51450 whole entry, looked up, the tested form may be a part): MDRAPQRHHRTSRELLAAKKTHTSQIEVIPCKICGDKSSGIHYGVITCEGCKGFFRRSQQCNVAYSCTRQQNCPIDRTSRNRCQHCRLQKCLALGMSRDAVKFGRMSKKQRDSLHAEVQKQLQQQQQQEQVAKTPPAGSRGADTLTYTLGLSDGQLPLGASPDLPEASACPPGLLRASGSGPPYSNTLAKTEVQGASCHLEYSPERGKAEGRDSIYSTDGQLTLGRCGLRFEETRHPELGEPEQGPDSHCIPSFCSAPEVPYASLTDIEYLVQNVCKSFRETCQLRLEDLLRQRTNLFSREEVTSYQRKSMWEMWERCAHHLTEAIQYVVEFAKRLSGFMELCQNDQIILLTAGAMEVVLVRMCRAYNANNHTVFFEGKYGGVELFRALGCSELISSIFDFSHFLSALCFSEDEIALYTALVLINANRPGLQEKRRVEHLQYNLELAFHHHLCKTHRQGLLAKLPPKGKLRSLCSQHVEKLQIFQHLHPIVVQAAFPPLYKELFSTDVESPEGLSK
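Drosophila Schneider cells stably carrying a metallothionein-driven Gal4 DBD–ROR gamma fusion and a UAS-Photinus luciferase reporter were exposed to compound for 1 hr, then induced with copper sulfate (700 uM final) for 20 hr at ambient temperature before luminescence reading.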
* = called active by the depositor; ? = inconclusive; . = not tested or not shown; [ ] = dose if it differs, or a comment. Only some compounds are listed: those with a hit (about 11% of all), similar ones and a draw of the others. Unless noted, the call rests on the fitted dose curve; in most records, active means well fitted curve in the direction sought with a large enough effect; inconclusive means small, poorly fitted or top-dose-only effect, or another doubt; inactive means no such curve, though single readings can be large; an effect the other way counts as inactive or inconclusive.

SMILES	IL1B secr inh	VP16 counter	MCF10A rereplic	SW480 rereplic	RORg inh
Cc1cc(C)nc(N/N=C/c2ccccc2OCc2ccc([N+](=O)[O-])cc2)n1	-4	?	6%	4%	14µM*
O=[N+]([O-])c1ccc(NN=Cc2cccc3ccccc23)cc1	-12	.	?	1.2µM*	.
CSC(=Nc1ccccc1)N=C(SCc1ccccc1)N(C)C	-104*	.	?	7.3µM*	.
C/C(=N\NC(=O)c1n[nH]c2c1CCC2)c1ccco1	.	13µM*	-25%	-36%	8.9µM*
Cc1ccc(C(C)C)c(OCC(=O)Nc2ccc3c(c2)nc(CCN2CCCCC2)n3C)c1	-80*	?	?	?	?
Cc1cc(C)c(C2=CC(=O)C[C@H](c3ccc4c(c3)OCO4)C2)c(C)c1	8	.	-2%	6%	.
COc1ccc(C)cc1N/C(N)=N/c1nc(C)cc(C)n1	-98*	27%	8%	-3%	31%
O=C(C[n+]1ccccc1)N/N=C/c1cc(Br)ccc1O	12	-1%	22%	-3%	?
N#Cc1cccc(NC(=O)N2CCC3(CC2)CCN(C(=O)c2ccco2)CC3)c1	.	0%	.	.	32%
COc1ccc(C(=O)NNC2CC(=O)N(Cc3ccccc3)C2=O)cc1OC (configuration not stated)	22	-11%	-1%	?	2%
O=C(COC(=O)Cn1cnc2ccccc21)Nc1ccc2c(c1)C(=O)c1ccccc1C2=O	-10	-5%	?	6.5µM*	0%[10 µM]
Cc1ccc(NS(=O)(=O)N2CCOCC2)cc1Cl	6	30%	4%	10%	0.35µM*
COc1ccccc1-c1csc2ncnc(Sc3nnnn3C)c12	.	.	8%	?	.
O=C(NC(=S)Nc1cccc2ncccc12)c1cccs1	33	-18%	0%	-22%	8.9µM*
O=C(NC(=S)Nc1ccccc1N1CCCC1)c1cccs1	29	16µM*	8%	-7%	4.5µM*
CSCCC(c1nnnn1-c1c(C)cccc1C)N1CCN(C/C=C/c2ccccc2)CC1 (configuration not stated)	-59*	.	.	.	.
CCC[C@@H](CN1CCC[C@H]1CN1C(N)=NC[C@H]1CC(C)C)N1C[C@@H](Cc2ccccc2)N(CCCC2CCCC2)C1=N	-66*	.	14%	2%	.
O=C(COC(=O)/C=C/c1cccs1)Nc1nc(-c2ccccc2)cs1	-13	?	12%	?	?
O=C(CSc1ncccn1)NC(=O)Cc1ccccc1	9	.	-1%	-7%	.
CCCn1c(NC(=O)c2cccc(S(=O)(=O)N3CCCC3)c2)nc2ccccc21	-92*	6.3µM*	18µM*	?	2.8µM*
COc1cccc(-c2nc(NCCN3CCOCC3)c3ccccc3n2)c1	.	5%	.	.	10%
COC(=O)C1=NN(C(=O)c2ccccc2)C(O)(c2ccc([N+](=O)[O-])cc2)C1 (configuration not stated)	3	7.1µM*	-3%	-5%	5µM*
O=C(COC(=O)c1ccccc1C(=O)c1ccc(Cl)cc1)NCc1ccccc1	-69*	-8%	16%	-4%	7%
COc1cccc([C@@H]2Oc3ccc(OC)cc3[C@H](O)[C@H]2O)c1	.	-7%	.	.	?
CC(NC(=O)OCc1ccccc1)C(=O)Oc1cc2oc(=O)cc(-c3ccccc3)c2cc1Cl (configuration not stated)	23	5%	18µM*	?	1%
SMILES	IL1B secr inh	VP16 counter	MCF10A rereplic	SW480 rereplic	RORg inh
Cc1cc(-n2c(C)cc(C(=O)COc3ccc(F)c(F)c3)c2C)no1	-24	.	23%	-22%	.
CN(C)c1ccc(C(=S)N2CCCCC2)cc1Br	-7	-8%	-4%	5%	10µM*
Cc1cc(NC(=O)C(Cl)c2ccccc2)no1 (configuration not stated)	-83*	-12%	-4%	?	-22%
CCC1(c2ccccc2)NC(=O)N(CC(=O)NC2CCCCCC2)C1=O (configuration not stated)	17	.	2%	-17%	.
O=C(C[C@H]1C[C@H](C(=O)N2CCOCC2)[C@@]2(CCC3CCCC3)c3[nH]c4cc(-c5ccco5)ccc4c3CCN2C1=O)NCc1cccc(C(F)(F)F)c1	-53*	.	-10%	?	.
CC(=O)NC(=S)Nc1ccccc1N1CCCCC1	26	7.1µM*	0%	-4%	2.5µM*
CCOC(=O)C1(CCC(C)C)CC(CSc2nc3ccccc3[nH]2)OC1=O (configuration not stated)	25	?	6.5µM*	14%	0%
C[n+]1cn(CC(O)COCc2ccccc2)c2ccccc21 (configuration not stated)	-3	-2%	6%	-2%	-28%
Cc1ccc(NC(=O)CSc2nn(-c3ccccc3)c(=S)s2)cc1S(=O)(=O)N(C)C	-1	14µM*	15%	-3%	?
O=C(Nc1ccc2nc(-c3ccc(Br)o3)[nH]c2c1)c1cccs1	-76*	-13%	19%	3%	?
COc1ccc(/C=C2\SC(=O)N(CC(=O)NCCCn3ccnc3)C2=O)cc1	-17	4%	?	-7%	1%
CCc1cccc(OCCn2nc(C(=O)O)c3ccccc3c2=O)c1	-90*	2%	-10%	3%	5%
Cc1ccc(C=Nc2ccccc2C(N)=O)s1	30	?	3.7µM*	4.6µM*	40%
O=C(COC(=O)CNC(=O)c1ccc(Cl)cc1Cl)NCc1ccco1	6	.	2%	-4%	.
Cc1ccc(N(C(=O)CS(=O)CC(=O)Nc2ccc(F)cc2)C(C)C(=O)NC(C)(C)C)cc1 (configuration not stated)	-20	-17%	7%	0%	-32%
COc1ccc(NC(=O)CN(C)C(=O)COc2ccccc2Cc2ccccc2)cc1	-3	.	-1%	-32%	.
Brc1cc2c(cc1/C=N/Nc1nc(N3CCCC3)nc(N3CCOCC3)n1)OCO2	?	0%	17%	-4%	-16%
CC(=O)N(C)c1ccc(N=NC2C(=O)N(C(N)=S)N=C2C)cc1 (configuration not stated)	-2	2µM*	1%	-3%	1µM*
O=c1oc(=O)c2ccccc2c2ccccc12	9	.	-1%	-1%	.
Cc1ccc(C)c(C(O)c2ncc(-c3cccc(F)c3)[nH]2)c1 (configuration not stated)	-11	.	.	.	.
COC(=O)CCc1sc(NC2CCCCC2)nc1-c1ccc(OC)cc1	18	?	-13%	14%	-76%
COC(=O)N1CCC2(CCCN(Cc3ccccc3)C2)CC1	.	-17%	.	.	6%
